In PubChem BioAssay (NCI) one finds growth data, which are given here for 40 compounds.

Values joined by “and” are separate entries in the source; they are usually repeats but may differ in a detail not shown here. Identical values can stand only once. About 83,000 compounds went through this panel and 20% of them were active in at least one assay; those are over-represented in the sample as a whole.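 Single-dose data. Exposure time 48 hours. Values below 10 considered active.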 Some structures have more than one record in an assay (separate samples or runs), and their calls can disagree. Active and inactive are the calls of the source. *1 amine or outer side, *2 acyl side, *3 side chain or, on linkers, in order; H or OH if unused. Where a SMILES comes first, the peptide text is derived from it. Bridges are numbered along the chain shown (N, C = ends). Roman numbers before positions name the chains, in order. [ ]: non-standard residue; d: D form. Actinocin(1to9) = Cc1c2oc3c(C)ccc(C(=O)[*:2])c3nc-2c(C(=O)[*:1])c(N)c1=O; NMeV = CN[CH](C(=O)O)C(C)C; Sar = CNCC(=O)O

The subject of the experiment is HCT-15 colon. Kind of experiment: NCI-60 one-dose screen, 48 h (100 = growth as untreated, 0 = no growth, -100 = all killed). To be noted: 10 µM unless noted. On the procedure:
Growth inhibition of the HCT-15 human tumor cell line is measured as a screen for anti-cancer activity. Cells are grown in 96 well plates and exposed to the test compound for 48 hours. Compounds are tested at a single concentration, which is 10^-5 M for most compounds. The reported endpoint is percent growth (GI% or GIPRCNT), where numbers from 0 - 100% represent growth inhibition, and numbers from -100% - 0 represent cell death. For example, a value of 40 represents 60% growth inhibition. A value of 0 means no net growth occurred over the course of the experiment. A value of -40 indicates 40% of cells at the beginning of the experiment died by the end of the experiment. A value of -100 means all cells are dead at the end of the experiment.
NCI-60 Human Tumor Cell Lines Screen was performed using the standard one-dose NCI protocol, which is described in more detail at https://dtp.cancer.gov/discovery_development/nci-60/default.htm.
Compounds with GIPRCNT values below 10 were considered active. Activity score was based on GIPRCNT using the following formula: […]
Score is 0 for GIPRCNT values of 100 or above, 50 for GIPRCNT values of 0, and 100 for GIPRCNT values of -100.
Take `O=C1C=CC(=O)N1c1ccc(O)cc1`: the growth was 102% (inactive).

Regarding `CCOC(=O)C1(C)CCCC1N` (stereo not given), the growth is 108% (inactive).

On to `CCOC(=O)c1[nH]c(C#N)c(C(=O)OCC)c1C`, for which the growth is 92.2% (inactive).

With `CN(C)c1ccc(C(C#N)(c2ccccc2)c2ccc(N(C)C)cc2)cc1`, the growth was 71.8% (inactive).

For `CC(=O)c1c(O)c(C)c(O)c2c1OC1=CC(=O)C(C(C)=O)C(=O)C12C` (stereo not given), the growth was 84.4% (inactive).

Turning to `Oc1ccc2ccccc2c1N=Nc1nccs1`, the growth was 24% (inactive).

Turning to `CCOC(=O)C1=NN(c2ccccc2)C(=O)/C1=C\N1C(=O)/C(=C/c2cccc(O)c2)SC1=S`, the growth was 109% (inactive).

As to `CCCCCCCCCCCC1=NCCCN1CCCC`, the growth was 91.7% (inactive).

Take `CCCCCCCCCCCCSC(=N)N`: the growth is -21.4% (active).

In the case of `Nc1cccc2cccc([N+](=O)[O-])c12`, the growth is 105% (inactive).

`N=C(N)Sc1cccc[n+]1[O-]`: the growth is 32.8% (inactive).

Take `S=C1SCN(Cc2cccs2)CN1Cc1cccs1`: the growth is 96.6% (inactive).

With `CCC(C)C1NC(=O)C(NC(=O)c2c3nc4c(C(=O)NC5C(=O)NC(C(C)CC)C(=O)N6CCCC6C(=O)N(C)CC(=O)N(C)C(C(C)C)C(=O)OC5C)ccc(C)c4oc-3c(C)c(=O)c2N)C(C)OC(=O)C(C(C)C)N(C)C(=O)CN(C)C(=O)C2CCCN2C1=O` (stereo not given) (I: TIP[Sar][NMeV] / II: TIP[Sar][NMeV]; ester I:1-I:C, II:1-II:C; linker I:N-II:N via Actinocin(1to9); configuration not given here), the growth is 2.48% (active).

As to `N#C/C(=N\Nc1ccc(Cl)cc1)C(=O)C1CC1`, the growth was 53.9% (inactive).

In the case of `Cc1oc2c(C)c3oc(=O)cc(C)c3cc2c1CCl`, the growth was 91.8% (inactive).

As for `O=C1Nc2ccc(Br)cc2C1=O`, the growth is 100% (inactive).

As to `O=C(Nc1ccc(Cl)c(Cl)c1)OCc1ccco1`, the growth is 29.7% (inactive).

Regarding `COc1ccc(NC(=O)/C(=C/N2C(=O)/C(=C/c3ccc(OC)c(OC)c3)NC2=S)C(C)=O)cc1`, the growth is 80.1% (inactive).

Consider `CC/C(=C(/CC)c1ccc(O)cc1)c1ccc(O)cc1`, for which the growth is 47.2% (inactive).

As to `CC1(C)N=c2cc3c(cc2N1c1ccc(Cl)cc1)=Nc1ccccc1N3c1ccc(Cl)cc1`, the growth was 33.2% (inactive).

For the compound `O=C(Nc1cccc(C(F)(F)F)c1)Oc1ccc(Cl)c2cccnc12`, the growth was 2.21% (active).

As for `O=C1/C(=C/c2ccccc2)CCC/C1=C\c1ccccc1`, the growth was 81.5% (inactive).

On to `S=c1[nH]c2cc(Cl)ccc2s1`, for which the growth is 109% (inactive).

Consider `O=C1c2ccccc2C(=O)c2c(O)c(Cl)cc(O)c21`, for which the growth was 81.9% (inactive).

As for `CCOC(=O)C1=C(C(=O)c2ccccc2)C(c2cccc([N+](=O)[O-])c2)C(C(=O)c2ccccc2)=C(C(=O)OCC)N1`, the growth is 66.4% (inactive).

As to `O=C1C(=O)c2cccnc2-c2ncccc21`, the growth is -20.5% (active).

With `CC(CSc1n[nH]c(=S)s1)c1ccccc1` (stereo not given), the growth is 110% (inactive).

As to `C/C=C/c1cc2c(c(=O)o1)C(=O)[C@@H](O)[C@H](C)O2`, the growth was -25.4% (active).

For the compound `CCC(C)C(N)C(=O)NC(CC(N)=O)C(=O)NC(CC(C)C)C(=O)NC(CCCCN)C(=O)NC(C)C(=O)NC(CC(C)C)C(=O)NC(C)C(=O)NC(C)C(=O)NC(CC(C)C)C(=O)NC(C)C(=O)NC(CCCCN)C(=O)NC(CCCCN)C(=O)NC(C(=O)NC(CC(C)C)C(N)=O)C(C)CC` (stereo not given), the growth is 101% (inactive).

Turning to `NNc1cccc([N+](=O)[O-])c1`, the growth is 101% (inactive).

For `OC(c1cc(-c2ccc(C(F)(F)F)cc2)nc(C(F)(F)F)c1)C1CCCCN1` (stereo not given), the growth was -36.1% (active) and -65.7% (active) and 14.6% (inactive).

Consider `NC(=S)N/N=C\c1nccc2c(N)cccc12`, for which the growth is 29.6% (inactive).

With `O=C(O)c1cc2c(s1)C(=O)c1sccc1C2=O`, the growth was -59.3% (active).

With `Cc1cc(=O)oc2cc(O)cc(O)c12`, the growth is 108% (inactive).

Take `COC(=O)C(=[N+]=[N-])C(=O)c1ccc([N+](=O)[O-])o1`: the growth was 10.5% (inactive).

For the compound `C/C(=N\NC(=S)N1CC2CCC(CC2)C1)c1ccccn1`, the growth is 18.4% (inactive).

For `O=C(c1ccc(O)c(Br)c1)c1ccc(O)c(Br)c1`, the growth was 104% (inactive).

For the compound `N#CCc1cccc2ccccc12`, the growth is 100% (inactive).

`O=C1C=CC(=O)c2c(O)c(CO)c(CO)c(O)c21`: the growth was 37.8% (inactive).

Regarding `CC(C)=C1C=C2CC[C@@H]3[C@](C)(CCC[C@@]3(C)C(=O)O)[C@H]2CC1`, the growth was 98% (inactive).
